The entries come from a sample that favours hits as a whole.
IDE exosite FP: displaces the probe from the exo-site of human IDE | 17,000 tested, 6.3% active | AID 1259349 | P14735 | purified IDE, FL-6b probe fluorescence polarization; active compounds read low | z-score at 20 µM;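 active = z-score of -3 or lower, meaning strong loss of probe binding signal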;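 note: His-tagged human IDE residues 42-1019 made in E. coli with 30 nM FL-6b probe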
Target sequence (P14735 42-1019 limits assumed): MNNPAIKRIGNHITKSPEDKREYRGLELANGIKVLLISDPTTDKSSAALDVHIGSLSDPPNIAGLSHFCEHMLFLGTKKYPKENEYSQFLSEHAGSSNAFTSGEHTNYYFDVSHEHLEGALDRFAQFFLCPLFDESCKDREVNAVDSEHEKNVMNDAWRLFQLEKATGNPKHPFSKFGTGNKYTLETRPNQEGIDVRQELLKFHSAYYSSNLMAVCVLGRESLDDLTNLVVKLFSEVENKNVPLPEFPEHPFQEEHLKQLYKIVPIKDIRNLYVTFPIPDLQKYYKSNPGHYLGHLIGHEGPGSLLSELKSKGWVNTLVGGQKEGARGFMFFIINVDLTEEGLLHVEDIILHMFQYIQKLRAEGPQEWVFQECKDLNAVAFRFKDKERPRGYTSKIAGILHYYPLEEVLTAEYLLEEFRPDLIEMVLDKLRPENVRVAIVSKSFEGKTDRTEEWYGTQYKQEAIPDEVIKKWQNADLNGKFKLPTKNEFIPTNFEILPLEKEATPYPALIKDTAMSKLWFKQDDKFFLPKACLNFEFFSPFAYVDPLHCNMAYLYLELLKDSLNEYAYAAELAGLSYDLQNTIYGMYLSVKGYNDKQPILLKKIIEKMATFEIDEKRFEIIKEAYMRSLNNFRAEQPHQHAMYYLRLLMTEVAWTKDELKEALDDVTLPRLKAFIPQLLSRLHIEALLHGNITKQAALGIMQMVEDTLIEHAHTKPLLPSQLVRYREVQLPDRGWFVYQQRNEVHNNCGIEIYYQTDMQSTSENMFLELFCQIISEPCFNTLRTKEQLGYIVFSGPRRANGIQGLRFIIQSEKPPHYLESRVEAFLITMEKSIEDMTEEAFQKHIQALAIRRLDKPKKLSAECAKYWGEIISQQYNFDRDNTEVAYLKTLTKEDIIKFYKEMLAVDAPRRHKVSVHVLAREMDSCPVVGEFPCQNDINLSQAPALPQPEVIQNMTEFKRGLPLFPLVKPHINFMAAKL
An asterisk follows results filed as active.

Results for COc1cccc(-c2ccc([C@@H]3[C@@H](CO)N4CCCCN(C(=O)Cc5ccncc5)C[C@H]34)cc2)c1 ?
IDE exosite FP: 0.0789

Results for O=C(Cc1cccnc1)N1CCCCN2[C@H](CO)[C@@H](c3ccc(C#CC4CCCC4)cc3)[C@@H]2C1 ?
IDE exosite FP: 3.18

How did O=C(Cc1ccncc1)N1CCCCN2[C@H](C1)[C@H](c1ccc(C#CC3(O)CCCC3)cc1)[C@@H]2CO do in these assays?
IDE exosite FP: 4.4

Results for C/C=C/c1ccc([C@@H]2[C@H](CO)N3CCCCN(C(=O)Cc4cccnc4)C[C@@H]23)cc1 ?
IDE exosite FP: -0.605

How did O=C(Cc1ccncc1)N1CCCCN2[C@H](C1)[C@@H](c1ccc(C#CC3(O)CCCC3)cc1)[C@@H]2CO do in these assays?
IDE exosite FP: 1.11

What do the screens show for `COc1ccc(C#Cc2ccc([C@H]3[C@H](CO)N4CCCCN(C(=O)Cc5ccncc5)C[C@@H]34)cc2)cc1`?
IDE exosite FP: -1.35

Results for COc1ccc(C#Cc2ccc([C@@H]3[C@@H](CO)N4CCCCN(C(=O)Cc5cccnc5)C[C@H]34)cc2)cc1 ?
IDE exosite FP: -1.2

Results for N#Cc1cccc(-c2ccc([C@@H]3[C@@H](CO)N4CCCCN(C(=O)Cc5ccccc5)C[C@H]34)cc2)c1 ?
IDE exosite FP: 0.492

Results for N#Cc1cccc(-c2ccc([C@@H]3[C@@H](CO)N4CCCCN(C(=O)Cc5ccccc5)C[C@@H]34)cc2)c1 ?
IDE exosite FP: 3.07

Results for O=C(Cc1ccccn1)N1CCCCN2[C@H](CO)[C@@H](c3ccc(-c4ccc(F)cc4)cc3)[C@H]2C1 ?
IDE exosite FP: 4.41

Results for O=C(Cc1ccccn1)N1CCCCN2[C@H](C1)[C@@H](c1ccc(-c3ccccc3F)cc1)[C@@H]2CO ?
IDE exosite FP: -4.48*

How did COc1ccc(-c2ccc([C@H]3[C@@H](CO)N4CCCCN(C(=O)Cc5ccccc5)C[C@@H]34)cc2)cc1 do in these assays?
IDE exosite FP: 0.578

How did C/C=C/c1ccc([C@H]2[C@@H](CO)N3CCCCN(C(=O)Cc4ccncc4)C[C@H]23)cc1 do in these assays?
IDE exosite FP: 0.653

What do the screens show for `O=C(Cc1ccccn1)N1CCCCN2[C@H](CO)[C@H](c3ccc(-c4ccccc4)cc3)[C@@H]2C1`?
IDE exosite FP: -0.961

Results for N#Cc1cccc(-c2ccc([C@H]3[C@H]4CN(C(=O)Cc5ccccc5)CCCCN4[C@H]3CO)cc2)c1 ?
IDE exosite FP: 2.15

Results for O=C(Cc1ccccn1)N1CCCCN2[C@@H](CO)[C@H](c3ccc(-c4ccccc4)cc3)[C@@H]2C1 ?
IDE exosite FP: 1.89

What do the screens show for `Cc1ccccc1-c1ccc([C@H]2[C@H]3CN(C(=O)Cc4ccccn4)CCCCN3[C@H]2CO)cc1`?
IDE exosite FP: -0.983

How did O=C(Cc1ccccc1)N1CCCCN2[C@H](CO)[C@@H](c3ccc(C#Cc4ccccc4)cc3)[C@H]2C1 do in these assays?
IDE exosite FP: 0.705

What do the screens show for `O=C(Cc1ccncc1)N1CCCCN2[C@H](CO)[C@H](c3ccc(C#Cc4ccccc4F)cc3)[C@H]2C1`?
IDE exosite FP: -4.15*

What do the screens show for `O=C(Cc1ccccc1)N1CCCCN2[C@H](CO)[C@@H](c3ccc(C#Cc4ccccc4)cc3)[C@@H]2C1`?
IDE exosite FP: -1.3

How did O=C(Cc1cccnc1)N1CCCCN2[C@H](CO)[C@@H](c3ccc(/C=C/c4ccccc4)cc3)[C@H]2C1 do in these assays?
IDE exosite FP: -9.36*

Results for O=C(Cc1ccncc1)N1CCCCN2[C@H](CO)[C@@H](c3ccc(C#Cc4ccccc4F)cc3)[C@H]2C1 ?
IDE exosite FP: -2.46

Results for O=C(Cc1ccccc1)N1CCCCN2[C@H](CO)[C@H](c3ccc(C#CC4(O)CCCC4)cc3)[C@@H]2C1 ?
IDE exosite FP: 1.67

Results for N#Cc1ccc(-c2ccc([C@@H]3[C@H](CO)N4CCCCN(C(=O)Cc5ccccc5)C[C@@H]34)cc2)cc1 ?
IDE exosite FP: 1.36

What do the screens show for `COc1ccccc1CN1[C@H](CO)[C@@H](c2ccccc2)C12CN(C(=O)Cc1ccccc1)C2`?
IDE exosite FP: 2.23

Results for COc1cccc(-c2ccc([C@@H]3[C@@H](CO)N4CCCCN(C(=O)Cc5ccncc5)C[C@@H]34)cc2)c1 ?
IDE exosite FP: -2.33

How did COc1cccc(-c2ccc([C@H]3[C@@H](CO)N4CCCCN(C(=O)Cc5ccncc5)C[C@H]34)cc2)c1 do in these assays?
IDE exosite FP: -2.46

What do the screens show for `COc1ccc(C#Cc2ccc([C@@H]3[C@H](CO)N4CCCCN(C(=O)Cc5cccnc5)C[C@@H]34)cc2)cc1`?
IDE exosite FP: 4.56

How did COc1cccc(-c2ccc([C@@H]3[C@H](CO)N4CCCCN(C(=O)Cc5ccncc5)C[C@@H]34)cc2)c1 do in these assays?
IDE exosite FP: -3.86*

How did N#Cc1cccc(-c2ccc([C@H]3[C@H]4CN(C(=O)Cc5cccnc5)CCCCN4[C@H]3CO)cc2)c1 do in these assays?
IDE exosite FP: -0.13

How did COc1ccc(-c2ccc([C@H]3[C@H]4CN(C(=O)Cc5ccncc5)CCCCN4[C@H]3CO)cc2)cc1 do in these assays?
IDE exosite FP: 1.74

Results for C/C=C/c1ccc([C@@H]2[C@@H](CO)N3CCCCN(C(=O)Cc4cccnc4)C[C@@H]23)cc1 ?
IDE exosite FP: 0.0789

What do the screens show for `COc1cccc(CN2CC3(C2)[C@H](c2ccccc2)[C@H](CO)N3C(=O)Cc2ccccc2)c1`?
IDE exosite FP: 0.875

Results for Cc1ccccc1-c1ccc([C@H]2[C@@H](CO)N3CCCCN(C(=O)Cc4ccccn4)C[C@@H]23)cc1 ?
IDE exosite FP: -5.7*

How did O=C(Cc1ccccn1)N1CCCCN2[C@H](C1)[C@H](c1ccc(-c3ccccc3)cc1)[C@@H]2CO do in these assays?
IDE exosite FP: -2.35

What do the screens show for `O=C(Cc1ccccc1)N1CCCCN2[C@@H](CO)[C@@H](c3ccc(-c4ccccc4)cc3)[C@@H]2C1`?
IDE exosite FP: 2.42

What do the screens show for `O=C(Cc1ccccn1)N1CCCCN2[C@H](CO)[C@@H](c3ccc(-c4ccccc4)cc3)[C@H]2C1`?
IDE exosite FP: -0.0967

Results for O=C(Cc1cccnc1)N1CCCCN2[C@H](CO)[C@@H](c3ccc(/C=C/c4ccccc4)cc3)[C@@H]2C1 ?
IDE exosite FP: -8.82*

Results for COc1cccc(-c2ccc([C@H]3[C@H](CO)N4CCCCN(C(=O)Cc5ccncc5)C[C@@H]34)cc2)c1 ?
IDE exosite FP: -1.48

What do the screens show for `COc1ccc(-c2ccc([C@@H]3[C@H](CO)N4CCCCN(C(=O)Cc5ccccc5)C[C@@H]34)cc2)cc1`?
IDE exosite FP: -3.14*

Results for COc1ccc(C#Cc2ccc([C@@H]3[C@H](CO)N4CCCCN(C(=O)Cc5ccncc5)C[C@@H]34)cc2)cc1 ?
IDE exosite FP: 3.78

What do the screens show for `Cc1ccccc1-c1ccc([C@@H]2[C@H]3CN(C(=O)Cc4ccccn4)CCCCN3[C@H]2CO)cc1`?
IDE exosite FP: -10.2*

How did COc1ccc(-c2ccc([C@H]3[C@H](CO)N4CCCCN(C(=O)Cc5ccccc5)C[C@@H]34)cc2)cc1 do in these assays?
IDE exosite FP: 0.588

How did O=C(Cc1cccnc1)N1CCCCN2[C@H](CO)[C@H](c3ccc(/C=C/c4ccccc4)cc3)[C@H]2C1 do in these assays?
IDE exosite FP: -11.4*

How did O=C(Cc1ccncc1)N1CCCCN2[C@@H](CO)[C@@H](c3ccc(C#Cc4ccccc4F)cc3)[C@@H]2C1 do in these assays?
IDE exosite FP: -5.42*

What do the screens show for `COc1cccc(-c2ccc([C@H]3[C@@H](CO)N4CCCCN(C(=O)Cc5ccncc5)C[C@@H]34)cc2)c1`?
IDE exosite FP: 1.12

Screening results (PubChem)
